# According to PubChem BioAssay AID504411 (The Scripps Research Institute Molecular Screening Center, 2011):
# The campaign covered roughly 340,000 compounds. About 200 (0.059%) were called active. The full list was thinned out, with actives kept by preference. A number with no mark means an inactive call. Rule as the data show it: active = inhibition above about 34%; inactive = the rest.
# Biological target: Diacylglycerol lipase-beta (Homo sapiens) (UniProt Q8NCG7)
# Assay: inhibition of human DAGLB hydrolase activity – biochemical, fluorescence, HTS, primary screen (AID 504411);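 also: 0% = enzyme with vehicle and 100% = wells lacking enzyme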
# Settings: HEK293T DAGLB membrane lysate, EnzChek fluorogenic substrate; at 5.17 µM; stronger effect = higher value
# Diacylglycerol lipase-beta (Homo sapiens), sequence (Q8NCG7 whole entry, looked up): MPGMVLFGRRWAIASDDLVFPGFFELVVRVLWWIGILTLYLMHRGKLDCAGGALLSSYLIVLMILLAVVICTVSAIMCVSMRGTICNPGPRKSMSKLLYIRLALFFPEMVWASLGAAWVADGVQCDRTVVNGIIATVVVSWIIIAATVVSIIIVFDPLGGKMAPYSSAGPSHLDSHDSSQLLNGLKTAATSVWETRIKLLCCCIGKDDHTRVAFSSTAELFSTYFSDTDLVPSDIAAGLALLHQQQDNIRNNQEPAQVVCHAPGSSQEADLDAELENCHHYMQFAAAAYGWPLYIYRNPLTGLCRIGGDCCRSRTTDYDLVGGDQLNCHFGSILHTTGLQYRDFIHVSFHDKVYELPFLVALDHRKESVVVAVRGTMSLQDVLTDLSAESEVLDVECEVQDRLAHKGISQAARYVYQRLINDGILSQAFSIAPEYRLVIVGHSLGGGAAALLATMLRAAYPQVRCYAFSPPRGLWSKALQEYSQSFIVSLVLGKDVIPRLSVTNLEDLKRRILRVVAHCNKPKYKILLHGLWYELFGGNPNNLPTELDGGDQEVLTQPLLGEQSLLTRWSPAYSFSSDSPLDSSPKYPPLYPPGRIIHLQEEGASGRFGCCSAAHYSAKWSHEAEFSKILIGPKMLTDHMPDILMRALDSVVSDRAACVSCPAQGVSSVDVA
row,Structure (SMILES),inhibition
1,O=C(O)c1ccc(/C=N/NC(=S)NCc2ccccc2)cc1,3.11%
2,COc1ccc(S(=O)(=O)N/N=C\c2ccc(OC)c(COc3ccc(C)cc3[N+](=O)[O-])c2)cc1,-2.91%
3,COC(=O)CN1C(C)=Nc2ccc(Br)cc2C1c1ccccc1 (stereo not drawn),0.08%
4,COc1cccc(NC(=S)NC(=O)c2c(Cl)c(C)nn2C)c1,-24.9%
5,NC(N)=NCCCc1cn(CC(=O)N2CCNCC2)nn1,-3.67%
6,COc1ccc(N(CC(=O)N2CCOCC2)S(=O)(=O)c2ccccc2)cc1Cl,-0.45%
7,CN(c1ccccn1)c1ncnc2[nH]ncc12,0.01%
8,CCc1c(C)sc(NC(=O)c2cccs2)c1C(N)=O,-1.07%
9,O=C(CN1CCC(NC(=O)C2CC2)CC1)Nc1ccccc1[N+](=O)[O-],1.28%
10,Cc1ccccc1C(=O)NNC(=O)CN1C(=O)c2ccccc2C1=O,0.77%
11,CCOc1ccc(-n2cnc3c(=O)[nH]c(N)nc32)cc1,0.5%
12,COc1ccc(CN2CCN(Cc3cn(C)nc3-c3ccccc3)CC2CCO)c(C)c1C (stereo not drawn),-4.22%
13,O=C1COc2ccc(C(=O)COC(=O)c3ccccc3Cl)cc2N1,-2.51%
14,CCCNC(=O)CCn1cc(-c2ccc(OC)cc2)nc1CCN,-2.88%
15,CCOC(=O)c1c(NC(=O)CCCN2CCOCC2)sc2c1CC(C)(C)OC2,-0.04%
16,Cc1ccnc(NC(=O)CCC(=O)N(CC(=O)NCCc2ccccc2)Cc2cccs2)c1,-0.29%
17,CN(C(=O)CSc1nnc(C2CC2)n1C)C1CCCc2ccccc21 (stereo not drawn),1.81%
18,COCCCNC(=O)[C@H]1N2C(=O)c3ccccc3C2SC1(C)C (stereo partly drawn),-1.33%
19,COC(=O)CC1=NN(c2nc(C)cc(C)n2)C(=O)C1,-2.2%
20,COc1ccc(Br)cc1/C=N/Nc1ccc(S(=O)(=O)Nc2ccccc2C(=O)O)cc1[N+](=O)[O-],35.8% (active)
21,CC1CCN(S(=O)(=O)c2ccc3ncn(CC(=O)N(C)C4CCCCC4)c(=O)c3c2)CC1,-3.62%
22,O=C1C(=O)N(CCN2CCOCC2)C(c2ccccn2)/C1=C(/O)c1ccc(Cl)cc1 (stereo not drawn),1.82%

row,Structure (SMILES),inhibition
1,Cc1ccc(CC(=O)N(C)CC(=O)N(CC(C)C)c2c(N)n(CC(C)C)c(=O)[nH]c2=O)cc1C,1.88%
2,CN1CCC(=NNC(=O)CN(c2cccc(Cl)c2)S(C)(=O)=O)CC1,-3.34%
3,CC(NC(=O)c1ccc(S(=O)(=O)Nc2ccccc2)cc1)c1ccc(S(N)(=O)=O)cc1 (stereo not drawn),1.2%
4,COc1ccc(S(=O)(=O)/N=C2\C=C(NS(=O)(=O)c3ccccc3)C(=O)c3ccccc32)cc1,19.7%
5,CCOC(=O)C1CCN(C(=O)Nc2ccc(C)c(Cl)c2)CC1,0.52%
6,COC(=O)c1cc(N2CCNCC2)nc2ccccc12,1.6%
7,CCOC(=O)c1cnc2ccc(F)cc2c1Nc1ccc2c(c1)OCCO2,-13.6%
8,O=C1Cc2cc(S(=O)(=O)Nc3cccc(F)c3)ccc2N1,0.82%
9,O=C1C=C(NCCNc2c(F)c(F)c(CO)c(F)c2F)CCC1,0.21%
10,CCOC(=O)C1=C(C)OC(N)=C(C#N)C1c1cncc(-c2ccc(F)cc2)c1 (stereo not drawn),-3.22%
11,CCc1cc(C(=O)N(CC)CC(=O)Nc2c(F)cccc2F)sc1C,-0.43%
12,O=C(Oc1cccc(N2C(=O)C3C4c5ccccc5C(c5ccccc54)C3C2=O)c1)c1ccco1 (stereo not drawn),34.9% (active)
13,COc1ccc(OC)c(NC(=O)CN(C)CCOc2ccc(Br)cc2)c1,-4.02%
14,CCOc1ncccc1C(=O)NNC(=O)c1cccc(S(=O)(=O)Nc2ccccc2OC)c1,1.16%
15,COC(=O)c1cccc(N2C(=O)C3C4C=CC(CC4)C3C2=O)c1 (stereo not drawn),-2.32%
16,CCOC(=O)c1nn(-c2ccccc2F)c2nc(Nc3ccccc3)cc(=O)n12,0.18%
17,COc1ccc(OC)c(NC(=O)c2cccc(S(=O)(=O)N3CCN(C(C)=O)CC3)c2)c1,-0.51%
18,Cc1nn(C)c(C)c1CN(C(=O)CCc1nnc(Cc2c[nH]c3ccccc23)o1)C(C)C,1.36%
19,Cc1nn(-c2ncccn2)c2c1C(=O)CC(C)(C)C2Br (stereo not drawn),-0.78%
20,O=c1oc2ccc(C#CC3(O)CCCCC3)cc2cc1-n1cc(-c2ccsc2)nn1,0.49%
21,CCOc1ccc(Br)cc1S(=O)(=O)Nc1cccc(S(=O)(=O)N(CC)CC)c1,-0.11%
22,CCOCCn1[nH]c2ccccc2c1=O,-1.38%

row,Structure (SMILES),inhibition
1,COc1ccc(C(=O)Cn2nnc(-c3ccc(N4CCOCC4)cc3)n2)cc1OC,0.4%
2,COc1ccc(C2=NS(=O)(=O)N(C)C(C(=O)NC(C)c3ccccc3)=C2)cc1 (stereo not drawn),-1.27%
3,C[C@H](CO)N1C[C@H](C)[C@@H](CN(C)C(=O)NC2CCCCC2)Oc2ccc(NC(=O)c3ccncc3)cc2C1=O,-0.14%
4,COC(=O)C(=Nc1ccccc1)/C(C(=O)C(=O)N(C)c1ccccc1)=C(\O)c1ccc(Cl)cc1,4.54%
5,COc1ccc(-c2nc(N)sc2C2(O)C(=O)Nc3c(Br)cc(F)cc32)cc1OC (stereo not drawn),-0.83%
6,COc1ccccc1C1CCN(C(=S)Nc2ccc(Br)cc2)CC1,23.2%
7,COc1ccc(/C=N/OCc2ccccc2C#N)c(OC)c1,-2.91%
8,Cc1cccc2[nH]c(CN(C)C(=O)C3CCC(=O)N(CCc4ccccc4)C3)nc12 (stereo not drawn),1.57%
9,CC(=O)c1c(C)[nH]c(C(=O)CN2C(=O)NC(C)(C)C2=O)c1C,2.12%
10,Cc1sc(NC(=O)C2C3CCC(O3)C2C(=O)O)c(C(=O)OC(C)C)c1-c1ccc(Cl)cc1 (stereo not drawn),6.11%
11,CCn1c(SCC(=O)N2CCCC2=O)nc2ccccc21,-0.5%
12,COc1ccccc1NS(=O)(=O)N(C)C,-1.14%
13,c1ccc2c(c1)OCCOCCOCCO2,0.06%
14,COc1cc(/C=C/C(=O)N2CCc3ccccc3C2)cc(OC)c1OC,-1.38%
15,CCC(=O)Nc1ccc(S(=O)(=O)NCC2CCCO2)cc1 (stereo not drawn),0.13%
16,Cc1cc(=O)n2nc(N3CCCC(C(=O)NCc4cccc(Cl)c4)C3)sc2n1 (stereo not drawn),-0.02%
17,CC(=O)Nc1ccc(/C(C)=N/NC(=O)CN(c2ccccc2Br)S(C)(=O)=O)cc1,1.17%
18,CC(NC(=O)c1ccccc1SCC(=O)N1CCCC1)c1ccccc1 (stereo not drawn),0.41%
19,Cc1ccc(Cc2c(-c3ccccc3)nc3ccc(Cl)cn23)cc1,-5.98%
20,Cc1ccnc(NC(=O)C2CCN(S(=O)(=O)c3c(C)c(C)cc(C)c3C)CC2)c1,-5.56%
21,COc1ccc(CCNC(=O)c2ccc(NC(=O)CC3SC(N4CCCCC4)=NC3=O)cc2)cc1OC (stereo not drawn),2.1%
22,O=C(NC1CCCC1)C1CC(=O)N(c2ccc(F)cc2)C1 (stereo not drawn),2.14%

row,Structure (SMILES),inhibition
1,O=C(Cc1ccc(Cl)cc1)NCc1nc(-c2ccccc2)no1,-5.92%
2,COc1ccc(C(=O)c2c(C)oc3cc([N+](=O)[O-])c(O)c([N+](=O)[O-])c23)cc1,21.1%
3,COc1cccc(/C=N/Nc2ccc(S(=O)(=O)Nc3ccccc3C(=O)O)cc2[N+](=O)[O-])c1O,39.5% (active)
4,CC(CC(=O)N1CCN(c2ccccc2)CC1)S(=O)(=O)c1ccc2c(c1)NC(=O)CS2 (stereo not drawn),1.53%
5,Cc1ccccc1C(=O)N1CCC(C(=O)Nc2ccc(S(=O)(=O)N(C)C(C)C)cc2)CC1,-0.44%
6,O=C(O)CCCCCCCCc1cn(CN2C(=O)c3ccccc3C2=O)nn1,1.19%
7,COc1ccc(S(=O)(=O)Nc2ccccc2C(=O)N2CCCC2)cc1C,0.86%
8,COc1ccc(CNC(=O)c2ccc3oc(C(C)C)nc3c2)cc1,-2.02%
9,Cc1ccc(OC(=O)c2c(C)nn(-c3ccccc3)c2C)cc1,-9.87%
10,CC(=O)Nc1ccc(C(=O)Nc2cccc(S(=O)(=O)NC3=NCCC3)c2)cc1,-2.22%
11,Cc1oc2cc(Br)c(O)c(Br)c2c1C(=O)c1ccccc1,-1.78%
12,CCOc1ccc(S(=O)(=O)NCCC(=O)NCC(C)(C)N2CCOCC2)cc1,1.14%
13,Cc1ccc(S(=O)(=O)N/N=C(\c2ccccc2)C2CC2)cc1,0.32%
14,CSC1=N/C(=C\C=C\c2cccs2)C(=O)S1,6.62%
15,CCOC(=O)c1sc(/N=C/Nc2nc(C)c(C(=O)OCC)s2)nc1C,-0.89%
16,Nc1ccccc1-c1nc2ccncc2[nH]1,0.67%
17,CC(=O)Nc1ccc(N2C(=O)C3C4CC(=O)C(c5ccccc54)C3C2=O)cc1 (stereo not drawn),2.73%
18,Cc1ccccc1C(=O)N1CCC(C(=O)Oc2ccc(C#N)cc2)CC1,-0.99%
19,COc1cccc(NC(=O)CN(C)CC(=O)c2c(N)n(Cc3ccccc3)c(=O)n(C)c2=O)c1,0.04%
20,CCN(CC(=O)NCCCN1CCOCC1)S(=O)(=O)c1cc(Cl)ccc1Cl,3.54%
21,Cc1c(C(=O)NCC(c2ccco2)N2CCCC2)oc2ccc(Cl)cc12 (stereo not drawn),-3.86%
22,O=C(Nc1nnc(CCN2CCCCC2)s1)c1cccc(Cl)c1,0.09%
